Laboratory results from PubChem BioAssay AID624351 (Southern Research Specialized Biocontainment Screening …, 2012).
Screen size: about 2,400 compounds; about 1,400 (58%) were called active.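 Rule for the calls: active = inhibition of 30% or more at any tested dose; inconclusive = primary hits over the limit that were never retested; inactive = the rest.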 The set was probably picked from earlier hits. The list shows a part of the results.

Experiment: coupled detection enzyme interference, dose response, artefact control for MgcRacGAP inhibitor project, biochemical, coupled enzyme counter-screen (AID 624351);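 note: signal is the ADP detection kit reading of free GDP without any GAP enzyme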
Details: ADP Hunter coupled enzyme counter-screen, fluorescence, no MgcRacGAP; series mostly up to 80 µM

Q: Which IC50 does the source give for `COc1ccc(/C=N\NC(=O)c2ccc(=O)[nH]n2)cc1O` here?
A: Its IC50 is 26 µM (active).

Q: For `COc1ccc(C(=O)N2CCN(CCCc3ccccc3)CC2)cc1OC`, which IC50 is on record?
A: Its IC50 is “inactive”.

Q: Which IC50 does the source give for `CCOC(=O)c1[nH]c2cc(OC)c(OC)cc2c1N` here?
A: Its IC50 is 31.3 µM (active).

Q: With `CCOC(=O)c1c(C)[nH]c(C(=O)CN2CCN(CC)CC2)c1C` as the compound, how does the IC50 read?
A: Its IC50 is “inactive”.

Q: For `COc1ccccc1Nc1n[nH]c(=S)s1`, which IC50 is on record?
A: The IC50 was 46.8 µM (active).

Q: With `CCN1/C(=C/c2ccc3cc(C)ccc3[n+]2CC)Sc2cc(C)ccc21` as the compound, how does the IC50 read?
A: Its IC50 is “inactive”.

Q: Which IC50 does the source give for `COc1cc(/C=N/NC(=O)c2cc[n+]([O-])cc2)ccc1O` here?
A: The IC50 was 35.7 µM (active).

Q: Which IC50 does the source give for `Cc1ccc(S(=O)(=O)Oc2ccc(/C=C3/C(=N)N4C(=NC3=O)SN=C4S(C)(=O)=O)cc2)cc1` here?
A: The IC50 was “inactive”.

Q: Which IC50 does the source give for `Cc1ccc(Nc2n[nH]c(=S)s2)cc1F` here?
A: The IC50 was 50.3 µM (active).

Q: Which IC50 does the source give for `Cc1cc(O)ccc1Nc1nc(-c2cccs2)cs1` here?
A: Its IC50 is 44 µM (active).

Q: With `COc1ccc(NC2CCCN(C(=O)CCc3cccc(F)c3)C2)cc1` (configuration not stated) as the compound, how does the IC50 read?
A: Its IC50 is 72.9 µM (active).

Q: With `CN(C)CCC(=O)N1C/C(=C/c2ccccc2)C(=O)/C(=C\c2ccccc2)C1` as the compound, how does the IC50 read?
A: Its IC50 is “inactive”.

Q: For `COc1cc(/C=N/Nc2nc(C)cc(=O)[nH]2)ccc1O`, which IC50 is on record?
A: Its IC50 is 24.9 µM (active).

Q: With `Cn1c(=O)[nH]c(=O)c2c1[nH]c(=S)n2CCCc1ccccc1` as the compound, how does the IC50 read?
A: The IC50 was 15.2 µM (active).

Q: With `O=[N+]([O-])c1ccccc1Nc1ccc(O)cc1` as the compound, how does the IC50 read?
A: Its IC50 is 16.3 µM (active).

Q: With `Nc1cc(Br)c(N)c(Br)c1` as the compound, how does the IC50 read?
A: Its IC50 is 10.6 µM (active).

Q: For `Cc1ccc(NC(=O)CCC(=O)N/N=C/c2ccc(O)cc2)cc1`, which IC50 is on record?
A: Its IC50 is 51.5 µM (active).

Q: For `COc1ccccc1CN1CCN(C(=O)c2ccncc2)CC1`, which IC50 is on record?
A: Its IC50 is “inactive”.

Q: Which IC50 does the source give for `CN1CCN(CCOCCOc2ccc(Br)cc2Cl)CC1` here?
A: The IC50 was “inactive”.

Q: With `Nc1nc(=S)ss1` as the compound, how does the IC50 read?
A: The IC50 was “inactive”.

Q: Which IC50 does the source give for `CCOC(=O)C1Nc2ccc(C(=O)O)cc2C2C=CCC12` (configuration not stated) here?
A: Its IC50 is “inactive”.

Q: Which IC50 does the source give for `CN(C)C=NC1=NN(c2cccc(C(F)(F)F)c2)CC1` here?
A: The IC50 was 39.3 µM (active).

Q: Which IC50 does the source give for `O=C(COC(=O)COc1ccc(Nc2ccccc2)cc1)NCc1ccco1` here?
A: The IC50 was 79.9 µM (active).

Q: Which IC50 does the source give for `COc1ccc2[nH]c3c(=O)n(CCCCC(=O)N4CCC(C(N)=O)CC4)c(=S)[nH]c3c2c1` here?
A: Its IC50 is 53.3 µM (active).

Q: For `CC(C)Nc1ccc(Nc2ccnc3cc4ccccc4cc23)cc1`, which IC50 is on record?
A: The IC50 was 22.4 µM (active).

Q: For `CCN1CCN(CCCOc2ccccc2-c2ccccc2)CC1`, which IC50 is on record?
A: The IC50 was “inactive”.

Q: With `O=C(Nc1ccccc1Cl)/C(Cl)=C(\Cl)S(=O)c1ccccc1` (configuration not stated) as the compound, how does the IC50 read?
A: The IC50 was “inactive”.

Q: Which IC50 does the source give for `O=C(N/N=C/c1ccc(O)cc1)c1csc2c1CCCC2` here?
A: The IC50 was 40.6 µM (active).

Q: Which IC50 does the source give for `CCOc1ccccc1NC(=O)C(NCC1(N2CCCCC2)CCCCC1)c1ccccc1` (configuration not stated) here?
A: Its IC50 is “inactive”.

Q: Which IC50 does the source give for `CN(C)C(=S)N=c1ssc(=S)n1Cc1cccnc1` here?
A: Its IC50 is “inactive”.

Q: For `CN=c1scc(C)n1/N=C/c1cc(Br)c(O)c(OC)c1`, which IC50 is on record?
A: Its IC50 is 12.6 µM (active).

Q: With `COc1cc(/C=N/NC(=O)CC(=O)NC2CCCCC2)ccc1O` as the compound, how does the IC50 read?
A: The IC50 was 55.1 µM (active).

Q: For `Oc1ccc(/C=N/n2c(-c3ccco3)csc2=Nc2cccnc2)c(O)c1`, which IC50 is on record?
A: Its IC50 is 34.3 µM (active).

Q: With `COc1cc(/C=N/NC(=O)CCc2n[nH]c(=O)[nH]c2=O)ccc1O` as the compound, how does the IC50 read?
A: The IC50 was 35.4 µM (active).

Q: For `CC(=O)Nc1ccc(Oc2nc(-c3ccccn3)nc3ccccc23)cc1`, which IC50 is on record?
A: The IC50 was 26.7 µM (active).

Q: Which IC50 does the source give for `Cc1ccccc1N1C(S)=C(C#N)C(=O)NC12CCCCC2` here?
A: Its IC50 is “inactive”.

Q: For `CC1=CC(C)(C)N(C(=O)CNC2CCCC2)c2cc(C)ccc21`, which IC50 is on record?
A: The IC50 was “inactive”.

Q: Which IC50 does the source give for `Cc1cccc2sc(NNC(=O)c3cc(=O)c4ccccc4o3)nc12` here?
A: The IC50 was 64.9 µM (active).

Q: Which IC50 does the source give for `COc1ccc2[nH]c3c(=O)n(Cc4ccc(C(=O)N5CCC(C(N)=O)CC5)cc4)c(=S)[nH]c3c2c1` here?
A: Its IC50 is 37.6 µM (active).

Q: With `CCOc1cc(/C=N/NC(=O)C(C)Sc2ccccn2)ccc1O` (configuration not stated) as the compound, how does the IC50 read?
A: Its IC50 is 44.5 µM (active).

Q: With `CCOC(=O)c1c(-c2ccccc2)csc1NC(=O)C(C)NCCCN1CCOCC1` (configuration not stated) as the compound, how does the IC50 read?
A: The IC50 was “inactive”.

Q: With `CN1C(=O)NC(c2ccc(O)cc2)C2=C1CN(c1ccc(O)cc1)C2=O` (configuration not stated) as the compound, how does the IC50 read?
A: The IC50 was 44.7 µM (active).

Q: For `COc1cc(/C=C2\Oc3cc(O)ccc3C2=O)ccc1O`, which IC50 is on record?
A: Its IC50 is 33.9 µM (active).

Q: For `COc1cc(/C=N/NC(=O)CC2C(=O)NN=C2C)ccc1O` (configuration not stated), which IC50 is on record?
A: The IC50 was 59.1 µM (active).

Q: For `COc1ccc(S(=O)(=O)/N=C2\C=C(Nc3ccc(O)cc3)C(=O)c3ccccc32)cc1`, which IC50 is on record?
A: The IC50 was 52 µM (active).

Q: With `CCn1c(SCC(=O)Nc2ccc(N(C)C)cc2)nnc1-c1cccc(C)c1` as the compound, how does the IC50 read?
A: Its IC50 is 70.3 µM (active).

Q: For `O=C(CC(=O)Nc1ccc(Cl)c(Cl)c1)N/N=C/c1ccc(O)cc1`, which IC50 is on record?
A: Its IC50 is 66.8 µM (active).

Q: Which IC50 does the source give for `C[n+]1c(-c2ccccc2)cc2c(=Cc3ccccc3)c3ccccc3n21` here?
A: The IC50 was “inactive”.

Q: Which IC50 does the source give for `COc1cc(/C=C/C(=O)OCC(=O)NCCCc2ccccc2)ccc1O` here?
A: Its IC50 is 33.5 µM (active).

Q: Which IC50 does the source give for `CCOc1cc(/C=N/N2CCN(Cc3ccccc3)CC2)ccc1O` here?
A: The IC50 was 78.5 µM (active).

Q: For `COc1ccc(-n2cnc(=S)[nH]c2=S)cc1`, which IC50 is on record?
A: Its IC50 is “inactive”.

Q: Which IC50 does the source give for `COc1cc(/C=N\NC(=O)CNC(=O)C(c2ccccc2)c2ccccc2)ccc1O` here?
A: Its IC50 is 50.6 µM (active).

Q: For `C=CCc1cccc(C=Nc2cc(Br)ccc2O)c1O`, which IC50 is on record?
A: The IC50 was 16.2 µM (active).

Q: For `CCOc1ccc(CNC2CCCc3ccccc32)cc1` (configuration not stated), which IC50 is on record?
A: Its IC50 is “inactive”.

Q: For `CC1(C)CC(NC(=O)N2c3ccccc3Sc3ccccc32)CC(C)(C)N1`, which IC50 is on record?
A: The IC50 was “inactive”.

Q: Which IC50 does the source give for `CN(C)CCNc1ccc(CO)c2sc3ccc(O)cc3c(=O)c12` here?
A: Its IC50 is 35 µM (active).

Q: Which IC50 does the source give for `CC(=O)N1CCN(c2ccc(NCc3ccco3)cc2)CC1` here?
A: Its IC50 is 13.1 µM (active).

Q: Which IC50 does the source give for `Cc1ccccc1CN1CCN(C(=O)c2cccc3ccccc23)CC1` here?
A: The IC50 was “inactive”.

Q: For `O=C1CCCC/C1=C\Nc1ccc(O)cc1`, which IC50 is on record?
A: The IC50 was 13.3 µM (active).

Q: For `S=c1[nH]nc2sc3ccccc3n12`, which IC50 is on record?
A: Its IC50 is 32.3 µM (active).

Q: With `COc1ccccc1-n1c(=O)c2c3c(sc2n2c(=S)[nH]nc12)CCC3` as the compound, how does the IC50 read?
A: The IC50 was 44.9 µM (active).

Q: Which IC50 does the source give for `CS(=O)(=O)Cc1nc2ccccc2oc1=O` here?
A: Its IC50 is 74.1 µM (active).

Q: For `CCOC(=O)C1CCCN(C(=S)Nc2ccc(Nc3ccccc3)cc2)C1` (configuration not stated), which IC50 is on record?
A: The IC50 was 55.1 µM (active).

Q: With `NC1=NC(=O)S/C1=C\c1ccc(O)cc1` as the compound, how does the IC50 read?
A: The IC50 was 20.2 µM (active).

Q: Which IC50 does the source give for `COc1cc(/C=C2\SC(=S)N(Nc3ccccc3)C2=O)ccc1O` here?
A: Its IC50 is 75.4 µM (active).

Q: For `CCN(c1ccccc1)S(=O)(=O)c1ccc(N2CCN(c3ccc(O)cc3)CC2)nc1`, which IC50 is on record?
A: Its IC50 is 53.5 µM (active).

Q: With `Cc1ccn2c(=S)[nH]nc2c1` as the compound, how does the IC50 read?
A: The IC50 was 46.7 µM (active).

Q: For `CCCc1cc(=S)n2c([nH]c3ccccc32)c1C#N`, which IC50 is on record?
A: The IC50 was 57.3 µM (active).

Q: With `COc1cc(/C=C(\C#N)c2nc3ccccc3[nH]2)cc(OC)c1O` as the compound, how does the IC50 read?
A: Its IC50 is 27.1 µM (active).

Q: Which IC50 does the source give for `COc1cc(/C=C/c2sc3ccccc3[n+]2CCCS(=O)(=O)[O-])ccc1O` here?
A: Its IC50 is 22.2 µM (active).

Q: Which IC50 does the source give for `CC(C)n1cc(/C=N/Nc2ccc(Cl)c(C(=O)O)c2)c2ccccc21` here?
A: The IC50 was “inactive”.

Q: Which IC50 does the source give for `CN=C1S/C(=C\c2ccc(O)c(Br)c2)C(=O)N1C` here?
A: The IC50 was 45.8 µM (active).
